HT1080 IDH1KD tx = toxicity to HT-1080 IDH1 knockdown cells (counter line); HT-1080 IDH1 knockdown viability, ATP luminescence, 48 h; Potency, µM (series often up to 46.1 µM), hits mostly cytotoxic; actives 2% (n = 360,000)
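% activity derives from luminescence (CellTiter-Glo), normalised to DMSO and no-cell wells. HT-1080-IDH1KD cells, 750/well, had 48 h compound exposure at 37 °C.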
HepG2 viability = counter-screen for TGF-b inhibitors: cytotoxicity in HepG2 cells; HepG2 CAGA-GFP viability, ATP luminescence, 18 h; Potency, µM (doses to about 46.1 µM), actives largely listed as cytotoxic; actives 0.76% (n = 410,000); AID 588856
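HepG2 CAGA-GFP cells (1000/well, DMEM with 1% FBS) received compound, then TGF-beta at 500 pg/mL final, and were incubated 18 hours at 37 degrees C. Viability was read by CellTiter-Glo luminescence. Media-only wells were set as complete cell-killing and DMSO as no toxicity.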
HT1080-NT tox = kills 2HG-producing HT-1080-NT fibrosarcoma cells. actives 1.6% (n = 360,000). Potency, µM (doses to about 46.1 µM), most hits filed as cytotoxic. HT-1080-NT fibrosarcoma viability, CellTiter-Glo ATP luminescence, 48 h;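 note: NT is the 2HG producing partner of a matched IDH1 knockdown line; nearly all actives have a fitted effect of over 55% in size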
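Read-out is CellTiter-Glo luminescence after 10 minutes at room temperature, following 48 hours' compound treatment of HT-1080-NT cells (750 cells/well, RPMI, 5% FBS, 37 degrees C).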
KB-V1 cytotox = KB-V1 MDR subline cytotoxicity | actives 3.4% (n = 400,000) | KB-V1 MDR cells viability, CellTiter-Glo, 72 h | Potency, µM (titrated, usually from 46.1 µM), usual class: cytotoxic; note: nearly all actives have a fitted effect of over 60% in size
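Cytotoxicity toward P-gp-expressing KB-V1 cells was determined as loss of CellTiter-Glo luminescence after 72 h at 37 degrees C. Compounds were tested in quantitative HTS format across a concentration range, with curves fitted to normalized data.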
TGFb SMAD3 inh = inhibitors of TGF-b signaling. HepG2 CAGA-GFP TGF-b/SMAD3 reporter, GFP fluorescence, 18 h; TGF-beta stimulated, 500 pg/mL final. Potency, µM (highest dose often 46.1 µM), actives largely listed as inhibitors. actives 1.2% (n = 410,000); note: nearly all actives have a fitted effect of over 65% in size
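Inhibition was scored as loss of TGF-beta-induced (500 pg/mL final, 18 hours, 37 degrees C) GFP in HEPG2 cells carrying a CAGA-GFP reporter, in DMEM with 1% FBS. Well GFP was summed per cell; Activity was normalised to unstimulated and stimulated DMSO wells, then concentration-response fitting.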
KB-3-1 tox = KB-3-1 parental cell cytotoxicity; Potency, µM (highest dose often 46.1 µM), actives largely listed as cytotoxic; KB-3-1 viability, CellTiter-Glo ATP luminescence, 72 h; actives 1.4% (n = 400,000); note: nearly all actives have a fitted effect of over 60% in size
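Here the drug-naive KB-3-1 line serves as comparator for MDR sub-line selectivity; cells received compound titrations, 72 h at 37 °C, then CellTiter-Glo readout.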
Each line names hits and unclear results; the compound was inactive in the other large screens; ! = repeats disagree. This is a sample that favours compounds with a hit; in the whole collection about 6.6% have one here. Calls come from the whole dose curve; as a rule, active = well fitted curve in the direction sought with a large enough effect; inconclusive = small, poorly fitted or top-dose-only effect, or another doubt; inactive = no such curve, though single readings can be large; an effect the other way counts as inactive or inconclusive.

O=C(CSc1nc(-c2ccccc2)nc2cc(=O)[nH]n12)Nc1ccccc1	KB-V1 cytotox inconclusive (no result: HT1080 IDH1KD tx, HT1080-NT tox)
CCn1c(SCC(=O)Nc2ccccc2N2CCOCC2)nnc1-c1ccccc1O	none
CCN1CCc2c(sc(NC(=O)c3cc4ccccc4cc3OC)c2C(N)=O)C1	HT1080 IDH1KD tx 8.2µM, HT1080-NT tox 6.51µM, TGFb SMAD3 inh inconclusive, KB-3-1 tox inconclusive
Cc1cc(S(=O)(=O)NC2CCCCC2)ccc1OCC(=O)NCc1ccccn1	KB-V1 cytotox 18µM
COc1ccc(S(=O)(=O)N2CCC(N3CCN(Cc4ccccc4)C(=O)C3=O)CC2)cc1	none (no result: HT1080 IDH1KD tx, HT1080-NT tox)
CCOC(=O)C1=C(CN2CCN(c3ccccc3F)CC2)NC(=O)NC1c1ccc(OC)cc1 (configuration not stated)	none (no result: HT1080 IDH1KD tx, HT1080-NT tox, KB-V1 cytotox, KB-3-1 tox)
Cc1ccc(NC(=O)Cc2nnc(SCC(=O)c3ccc(Br)cc3)n2C)cc1	HT1080 IDH1KD tx 11µM, HT1080-NT tox inconclusive
O=C(CNCC1CCCO1)Nc1ccccc1N1CCCCCC1 (configuration not stated)	KB-V1 cytotox 6.5µM
Cc1ccc2c(c1)N(CCCC(=O)NCc1cccc(F)c1)C(=O)CO2	none (no result: HT1080 IDH1KD tx, HT1080-NT tox, KB-V1 cytotox, TGFb SMAD3 inh, KB-3-1 tox)
COc1cccc(NC(=O)N(Cc2c[nH]c3ccccc23)C2CCCCC2)c1	TGFb SMAD3 inh inconclusive (no result: HT1080 IDH1KD tx, HT1080-NT tox)
COc1cc(C(=O)N2CCN(c3ccccc3Cl)CC2)ccc1OCC(=O)N1CCOCC1	none
Cc1ccc(S(=O)(=O)N(C)C[C@@H]2Oc3ccc(NC(=O)CCC(F)(F)F)cc3CC(=O)N([C@@H](C)CO)C[C@@H]2C)cc1	HT1080 IDH1KD tx 4.6µM, HT1080-NT tox 2.1µM, TGFb SMAD3 inh inconclusive, KB-3-1 tox inconclusive
O=C(C1CCC(CNc2nc(=S)[nH]c3ccccc23)CC1)N1CCN(c2ccccn2)CC1 (configuration not stated)	KB-V1 cytotox 2.6µM, TGFb SMAD3 inh inconclusive
C=CCN(c1ccccc1OC)S(=O)(=O)c1cccc(C(=O)OCC(=O)N2CC(C)OC(C)C2)c1 (configuration not stated)	KB-V1 cytotox 4.1µM
O=C(NCCCN1CCCC1)Nc1ccc(F)cc1	none
CC(=C/c1ccccc1)/C=N/n1c(-c2ccncc2)n[nH]c1=S	none
O=C(C1CCN(Cc2cc(Cl)ccc2O)CC1)N1CCN(Cc2ccccc2)CC1	KB-V1 cytotox 10µM, KB-3-1 tox inconclusive
O=C(NNC(=S)NC(=O)c1ccccc1[N+](=O)[O-])c1ccccc1Cl	none
CCOc1ccc(-c2nnc(SCC(=O)c3ccc(F)cc3)n2-c2ccccc2)cc1	none (no result: HT1080 IDH1KD tx, HT1080-NT tox, KB-V1 cytotox, KB-3-1 tox)
CCN(CC)S(=O)(=O)c1ccc(OCC(=O)NC(=O)Cc2ccccc2)c([N+](=O)[O-])c1	none
COC(=O)c1ccc(NC(=S)N(Cc2cccnc2)Cc2ccco2)cc1	none
COc1ccc(OC)c(CNC(=O)c2cc(S(=O)(=O)N3CCC(C)CC3)cn2C)c1	KB-V1 cytotox inconclusive (no result: HT1080 IDH1KD tx, HT1080-NT tox)
Cc1[nH]c(=O)c(C(=O)/C=C/c2ccccc2F)c2c1CCCC2	HT1080 IDH1KD tx 7.9µM, HT1080-NT tox 7.9µM, KB-V1 cytotox 6.5µM, TGFb SMAD3 inh inconclusive, KB-3-1 tox 6.5µM
O=C1C(Cl)=C(N2CCN(c3ccccc3[N+](=O)[O-])CC2)C(=O)c2ccccc21	HT1080 IDH1KD tx inconclusive, KB-V1 cytotox inconclusive, TGFb SMAD3 inh 11.2µM, KB-3-1 tox inconclusive
COc1ccccc1CNC(=O)CCCn1c(=O)c2ccccc2n(Cc2ccc(C)cc2)c1=O	none (no result: HT1080 IDH1KD tx, HT1080-NT tox)
O=S(=O)(c1ccc(Cl)cc1)N1CCN=C1SCc1cccc(Cl)c1	KB-V1 cytotox 21µM, TGFb SMAD3 inh inconclusive
COc1ccc(C(C)NCCC(c2ccc(OC(C)C)cc2)c2ccccc2OC)cc1 (configuration not stated)	HT1080 IDH1KD tx inconclusive, HepG2 viability 13µM, HT1080-NT tox 15µM, KB-V1 cytotox 16µM, TGFb SMAD3 inh 11µM, KB-3-1 tox 21µM
COc1ccc(-c2nc3cc(NC(=O)c4ccc(C)cc4)ccc3o2)cc1Cl	KB-V1 cytotox inconclusive, KB-3-1 tox inconclusive (no result: HT1080 IDH1KD tx, HT1080-NT tox)
O=C(CSc1nc2ccc(Cl)cc2[nH]1)NCCc1ccccc1	KB-V1 cytotox 16.4µM, TGFb SMAD3 inh inconclusive

Screens deposited in PubChem BioAssay by National Center for Advancing Translational Sciences (NCATS).
